“And” between values parts separate entries of the source, which are not always exact repeats. Identical values can stand only once. The whole screen tested about 5,500 compounds, of which about 2,000 (36%) were called active. Inconclusive results (about 18%) are left out. No stated cut-off is given here; in the data, active means normalized growth mostly below about 0.91 (no sharp cut-off); inconclusive means no clear call, values can overlap the other calls; inactive means mostly above about 0.92. Some of the results follow.
Test: chemical genetic growth profiling, strain panel (AID 1159580);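 further: tested at 20 µM; growth read once vehicle control cultures reached saturation at 30 °C; 1 = growth at the plate median or of vehicle wells; lower values mean less growth of the strain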
Details: S. cerevisiae deletion strains, growth OD

Measured: normalized growth

O=[N+]([O-])c1cc(C(F)(F)F)cc([N+](=O)[O-])c1Oc1ccc(Cl)c(Cl)c1
active: locus YAL013W, strain DEP1, active compounds read low 0.0591 | locus YBR229C, strain ROT2, active compounds read low 0.062 | locus YDL101C, strain DUN1, active compounds read low 0.0834 | locus YDL134C, strain PPH21, active compounds read low 0.0454 | locus YDR150W, strain NUM1, active compounds read low 0.0593 | locus YEL061C, strain CIN8, active compounds read low 0.053 | locus YGR052W, strain FMP48, active compounds read low 0.12 | locus YGR078C, strain PAC10, active compounds read low 0.0542 | locus YGR229C, strain SMI1, active compounds read low 0.0505 | locus YHR030C, strain SLT2, active compounds read low 0.0926 and 0.11 | locus YHR079C, strain IRE1, active compounds read low 0.11 | locus YHR082C, strain KSP1, active compounds read low 0.12 | locus YHR087W, strain rtc3, active compounds read low 0.0631 | locus YJL095W, strain BCK1, active compounds read low 0.12 | locus YJL187C, strain SWE1, active compounds read low 0.0563 | locus YJR043C, strain POL32, active compounds read low 0.0569 | locus YJR066W, strain TOR1, active compounds read low 0.11 | locus YJR075W, strain HOC1, active compounds read low 0.084 | locus YKL171W, strain NNK1, active compounds read low 0.101 | locus YKL190W, strain CNB1, active compounds read low 0.0457 | locus YKL203C, strain TOR2, active compounds read low 0.0962 | locus YLR039C, strain RIC1, active compounds read low 0.0653 | locus YLR058C, strain SHM2 (second series), active compounds read low 0.0562 | locus YLR085C, strain ARP6, active compounds read low 0.0698 | locus YLR113W, strain HOG1, active compounds read low 0.173 | locus YLR262C, strain YPT6, active compounds read low 0.0617 | locus YML094W, strain GIM5, active compounds read low 0.0673 | locus YMR219W, strain ESC1, active compounds read low 0.0518 | locus YMR263W, strain SAP30, active compounds read low 0.0593 | locus YNL128W, strain TEP1, active compounds read low 0.0548 | locus YNL153C, strain GIM3, active compounds read low 0.0599 | locus YNL183C, strain NPR1, active compounds read low 0.146 | locus YNL207W, strain RIO2, active compounds read low 0.108 | locus YNL298W, strain CLA4 (second series), active compounds read low 0.0706 | locus YNL322C, strain KRE1, active compounds read low 0.0592 | locus YNR030W, strain Alg12, active compounds read low 0.0612 | locus YOL006C, strain TOP1, active compounds read low 0.068 | locus YOR119C, strain RIO1, active compounds read low 0.095 | locus YOR231W, strain MKK1, active compounds read low 0.113 | locus YPL055C, strain LGE1, active compounds read low 0.0764 | locus YPL241C, strain CIN2, active compounds read low 0.061 | locus YPL256C, strain CLN2, active compounds read low 0.135 | locus YPR135W, strain CTF4, active compounds read low 0.184
